Screening results as filed in PubChem BioAssay.
Hits are enriched below; roughly 4.6% of the tested compounds scored in any of these assays.
proKLK7 act: proKLK7 (human) activation, primary screen | P49862 | purified proKLK7, EDANS-DABCYL substrate fluorescence; 100% is mature enzyme control, 0% vehicle | AID 652039 | hit rate 0.9% among 370,000 | activation, % at 7 µM;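 active = activation above the mean of all tested compounds plus 3 SD, computed per campaign excluding outliers beyond control limits, cut at about 13% in these data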
FAS-TE inh: inhibitors of human fatty acid synthase thioesterase domain. P49327. recombinant FAS-TE, OMFH fluorogenic substrate, fluorescence endpoint. inhibition, % at 15 µM. hit rate 0.67% among 360,000. AID 602261;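 active = compounds whose normalised, plate-corrected inhibition of enzyme fluorescence in the single-dose primary screen is 50% or more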
NR3A LBD binder: NR3A (human) ligand-binding domain modulation. NR3A LBD differential scanning fluorimetry, Tm shift; 0% = protein alone, 100% = glycine-bound protein. Tm shift relative to glycine control, % at 25 µM. hit rate 2.5% among 340,000. AID 1259313;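 active = melting temperature shift of at least 10% of the positive control shift, at one fixed dose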
ADAM17 inh: inhibits human ADAM17; hit rate 0.83% among 370,000; P78536; recombinant ADAM17, EDANS/DABCYL FRET peptide cleavage; inhibition, % at 6.95 µM;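 active = inhibition above the mean of compounds lying between control limits plus 3 SD, set per campaign, cut at about 8.5% in these data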
Target sequence (P78536 215-824 limits assumed): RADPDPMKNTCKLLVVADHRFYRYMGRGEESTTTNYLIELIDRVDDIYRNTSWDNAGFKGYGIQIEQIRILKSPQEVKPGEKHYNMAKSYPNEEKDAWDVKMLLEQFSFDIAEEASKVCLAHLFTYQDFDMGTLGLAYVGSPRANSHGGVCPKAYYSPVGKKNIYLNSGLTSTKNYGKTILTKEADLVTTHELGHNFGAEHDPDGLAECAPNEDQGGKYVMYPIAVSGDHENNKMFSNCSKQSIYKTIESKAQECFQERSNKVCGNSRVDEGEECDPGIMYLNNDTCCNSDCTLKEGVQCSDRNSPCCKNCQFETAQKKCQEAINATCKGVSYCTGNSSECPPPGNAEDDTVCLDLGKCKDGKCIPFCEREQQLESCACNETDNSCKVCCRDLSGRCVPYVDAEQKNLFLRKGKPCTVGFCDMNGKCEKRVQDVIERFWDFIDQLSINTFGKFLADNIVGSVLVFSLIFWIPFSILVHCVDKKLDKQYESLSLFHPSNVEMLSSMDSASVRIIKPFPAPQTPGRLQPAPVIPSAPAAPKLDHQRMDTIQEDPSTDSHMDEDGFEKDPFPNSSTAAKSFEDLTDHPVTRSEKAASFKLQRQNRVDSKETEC
ADAM10 inh: inhibits human ADAM10 | recombinant ADAM10, EDANS/DABCYL FRET peptide cleavage, 3 h | inhibition, % at 7 µM | hit rate 0.62% among 370,000 | AID 720582;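 active = inhibition above a per-campaign cutoff equal to the mean of compounds falling between control-based bounds plus 3 SD, cut at about 20% in these data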
proKLK7 act conf: proKLK7 activation, confirmation. shares compounds with proKLK7 act. purified proKLK7, EDANS-DABCYL substrate fluorescence; scaled: vehicle 0, mature enzyme 100. activation, % at 7 µM. hit rate 68% among 3,200. AID 686949;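 active = activation, as change over the incubation, above the mean of all tested compounds plus 3 SD, cut at about 13% in these data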
EDANS-DABCYL int: optically interferes with EDANS-DABCYL signal, flagging KLK7 hits. shares compounds with proKLK7 act. EDANS-DABCYL substrate fluorescence interference, no enzyme, 4 h; solvent 0%, active enzyme control 100%. activation, % at 7 µM. hit rate 80% among 3,200. AID 686952;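 active = activation above the all-compound mean plus 3 SD, ignoring values outside control-based bounds, cut at about 4.8% in these data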;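 note: value is the 4 h activation minus the activation read at time zero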
Hits are given with their value; i = inactive; nt = no result given.

SMILES	proKLK7 act	FAS-TE inh	NR3A LBD binder	ADAM17 inh	ADAM10 inh	proKLK7 act conf	EDANS-DABCYL int
CCOC(=O)COc1ccc2nsnc2c1Cl	38	i	i	i	i	37	41
COc1ccc(C=Nn2c(-c3n[nH]c4c3CCC4)n[nH]c2=S)cc1OCc1ccccc1	i	nt	nt	i	i	nt	nt
COc1ccc([C@H]2OC(=O)C[C@@H]2C(=O)N2CCN(c3ccccc3F)CC2)cc1OC	i	nt	nt	i	i	nt	nt
CCCc1cc(=O)oc2c(CN3CCCC3)c(O)ccc12	60	i	i	i	i	72	69
COc1ccccc1C(=O)NC1CCCCN(Cc2ccc(OC(F)(F)F)cc2)C1=O (stereo unspecified)	i	nt	nt	i	i	nt	nt
CC(C)(C)OC(=O)N1CC=C2C(C#N)=C(N)C(C#N)(C#N)[C@H](c3cccnc3)[C@H]2C1	19	i	i	i	i	37	34
CC(c1c[nH]c2ccccc12)c1c[nH]c2ccc(Br)cc12 (stereo unspecified)	i	nt	nt	i	i	nt	nt
Cc1cc(=O)oc2c3c(cc(OCC(=O)NCC(=O)N[C@H](C(=O)O)C(C)C)c12)OC(C)(C)CC3	43	i	i	i	i	62	72
COc1ccc2cc3cc(C(=O)NCc4cccnc4)oc3nc2c1	45.5	i	i	i	i	53.6	53.4
COC(=O)[C@]12C[C@H](CC(=O)NCCCN3CCCC3=O)C(=O)N(Cc3ccc4c(c3)OCO4)C1=C[C@H](C(C)C)O[C@@H]2C1CC1	i	nt	nt	i	i	nt	nt
CCCC(NC(=O)Cc1c(C)c2c(cc(C)c3c(C)coc32)oc1=O)C(=O)O (stereo unspecified)	26	i	i	i	i	i	i
NC(=O)c1sc2nc(N3CCOCC3)c3c(c2c1N)CCCC3	21	i	i	i	i	i	i
CC(C)(C)OC(=O)NCCCc1ccc2c(c1)[C@]1(CCC[C@@H](OCc3ccccc3)[C@@H]1NC(=O)CCc1ccccc1)C(=O)N2Cc1ccccc1	i	nt	nt	i	i	nt	nt
CCC[C@H]1[C@@H](OC(=O)NCc2ccc(Cl)c(Cl)c2)CC[C@@]23CCCN2C(=O)CCC[C@@H]13	nt	nt	nt	i	i	nt	nt
O=C(Nc1ccc(NC(=O)c2ccco2)c(Cl)c1)c1ccccc1	i	i	i	i	i	nt	nt
COC(=O)C1CN(Cc2ccc(Cl)cc2)CCS(=O)(=O)N1Cc1cn(Cc2ccc(Cl)cc2)nn1 (stereo unspecified)	i	nt	nt	i	i	nt	nt
CCc1c(C)c(C#N)c2nc3ccccc3n2c1N(C)C	i	i	i	i	i	nt	nt
CC(=O)Oc1ccc2c(C)cc(=O)oc2c1	60	i	i	i	i	540	531
Cc1ccc(N=c2oc3cc(O)ccc3cc2C(N)=O)cc1	24	i	i	i	i	i	11
O=C(c1cc2c(=O)n3ccccc3nc2s1)N1CCOCC1	17.3	i	i	i	i	68.4	68.3
CC(=O)Oc1ccc2c3c(c(=O)oc2c1)CCCC3	494.6	i	i	i	i	687.9	685.4
Cc1ccc2nc(SCC(=O)c3cc(C)n(C)c3C)[nH]c2c1	i	i	i	i	i	nt	nt
COc1ccc(N2CCN(CCNS(=O)(=O)c3ccc(F)cc3)CC2)cc1	i	nt	nt	i	i	nt	nt
COc1ccc(-c2cc(C(=O)NCC3CCCO3)c3cc(C)ccc3n2)cc1 (stereo unspecified)	25	i	i	i	i	i	i
Cc1ccc2nc(NC(=O)c3cccs3)sc2c1	27	i	i	i	i	i	12
SMILES	proKLK7 act	FAS-TE inh	NR3A LBD binder	ADAM17 inh	ADAM10 inh	proKLK7 act conf	EDANS-DABCYL int
CCOCC(=O)Nc1ccc(OCc2ccccc2)cc1	i	i	i	i	i	nt	nt
Cc1cccc(OCC(=O)Nc2ccc(C(=O)Nc3ccccc3C(=O)O)cc2)c1	i	i	nt	i	i	nt	nt
O=C(CC1Sc2ccccc2NC1=O)OCc1cc(=O)oc2cc(O)ccc12 (stereo unspecified)	188	i	i	i	i	272	279
CC(C)N(Cc1cn(Cc2ccccc2)nn1)S(=O)(=O)c1ccc(F)cc1Br	i	nt	nt	i	i	nt	nt
COc1ccc(C2C3=C(CCCC3=O)Nc3nc(C(F)(F)F)nn32)c(OC)c1OC (stereo unspecified)	23	i	i	i	i	38	36
CC(=O)NN1C(=O)c2ccccc2NC1c1ccccc1F (stereo unspecified)	29	i	i	i	i	19	18
CNC(=O)c1ccc(Nc2nnc(-c3ccc(C(N)=O)cc3)c3ccccc23)cc1	133	i	i	i	i	i	108
